The source of these data is PubChem BioAssay.

Test [1] in a line: yeast TOR pathway RPL19A-GFP modulators, primary screen, cell-based, S. cerevisiae, multiplex flow cytometry (AID 1862; in the data active means percent of DMSO control GFP below about 86%;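 further: lower values mimic rapamycin by blocking the RPL19A rise seen in DMSO cells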). Particulars: S. cerevisiae RPL19A-GFP strain, flow cytometry fluorescence, 3 h; at 10 µM; stronger effect = lower value. (In general: Flow cytometry measures light scatter and fluorescence of single cells or particles in a stream.)
The nature of test [2]: modulators of MEP2-GFP levels in yeast, primary screen, S. cerevisiae, multiplex flow cytometry (AID 1867;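 active means GFP response, as percent of the DMSO control, above the screen-wide mean plus 3 SD, about 139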;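 further: median GFP channel fluorescence of barcode-gated MEP2-GFP cells measured by flow cytometry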). Particulars: S. cerevisiae MEP2-GFP strain, 3 h, at 10 µM, stronger effect = higher value, 100% means same as DMSO wells.
Test [3] can be described thus: modulators of CIT2-GFP expression in yeast, primary screen, S. cerevisiae, GFP fusion, multiplex flow cytometry (AID 1870).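 Further: barcoded CIT2-GFP strain pooled with four other GFP strains with rapamycin as positive control; median GFP fluorescence per well over plate mean of DMSO wells so 100% = DMSO.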 Particulars: 3 h, at 10 µM, stronger effect = higher value.
Test [4] can be described thus: modulators of LAP4-GFP expression in yeast, primary screen, S. cerevisiae, multiplex flow cytometry (AID 1873;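 active means GFP signal, as percent of the solvent control, above the screen mean plus 3 SD, about 149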). Particulars: 3 h, at 10 µM, stronger effect = higher value.
A short description of test [5]: modulators of AGP1-GFP expression in yeast TOR pathway, primary screen, cell-based, multiplex flow cytometry, S. cerevisiae (AID 1887;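 active means GFP signal above the screen-wide mean plus 3 SD, that is over about 124.5% of the solvent control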;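 further: AGP1-GFP fusion strain of S. cerevisiae within a five-strain barcoded multiplex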). Particulars: 3 h, at 10 µM, stronger effect = higher value.
The nature of test [6]: inhibitors of CD8+ T cell-vesicle binding, pilot screen, LFA-1/ICAM-1 modulator project, MLPCN validation set, flow cytometry (AID 2523;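 active means response below a set limit, under 55% cells CD8-positive and vesicle-bound, and CD8 cells' 90th-percentile brightness under 279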;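 on vesicle binding response: mean PE anti-B7-1 fluorescence of CD8+ cells relative to row control; 100% = QL9-loaded vesicles with DMSO vehicle in the same plate row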). Particulars: 2C mouse CD8+ T cells, at 7 µM, stronger effect = lower value; double positive events: measured here: CD8+/vesicle+ event percentage.
Test [7] deals with Integrin beta-1 (Homo sapiens) + Integrin alpha-4 (Homo sapiens) (UniProt P13612+P05556). Description: inhibition of HUTS-21 binding to VLA-4, pilot screen, VLA-4 allosteric modulator project, U937 cells, HUTS-21 mAb, flow cytometry, validation set (AID 2674;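 active means inhibition above 50%, about 3 SD of the validation set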;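 further: antibody binding induced by the VLA-4 ligand LDV present at three times its Kd; 0% = LDV ligand with antibody and no compound and 100% = antibody without LDV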). Particulars: HUTS-21 LIBS mAb binding, at 6.7 µM, stronger effect = higher value, binding induced by LDV ligand.
Test [8] in a line: superoxide lowering in aged yeast cells, pilot screen, validation compound set (AID 2706;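 active means superoxide response below 65% of plate, a cut near 3 SD across the whole screen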;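 further: yeast exposed to compound for one week at 30 degrees C before staining; 100% = mean of all compound wells on the same plate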). Particulars: S. cerevisiae aging, superoxide DHE fluorescence; at 10 µM; stronger effect = lower value.
Test [9] concerns the target Beta-adrenergic receptor kinase 1 (Homo sapiens) (UniProt P25098). Nature of the test: GRK2 binders displacing RNA aptamer, biochemical, validation, human GRK2, bead flow cytometry (AID 488806;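 active means aptamer binding inhibition above 30%, about 3 SD of noise from non-fluorescent compounds; inactive means inhibition at or below 30%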). Particulars: bead-bound GRK2, FAM-aptamer displacement, at 10 µM, stronger effect = higher value.
For test [10], the target named is Beta-2 adrenergic receptor (Homo sapiens) (UniProt P07550). Description: beta2AR agonists driving receptor internalization, pilot screen, cell-based, FAP fluorogen, flow cytometry, validation set (AID 504459;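 active means percent response above 42, roughly 3 SD of non-fluorescent test compounds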;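 further: agonist-driven loss of surface beta2AR via internalization measured by FAP dye flow cytometry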). Particulars: Am2.2-beta2AR cells, FAP surface receptor flow cytometry; at 10 µM; stronger effect = higher value.
The target in test [11] is AP-2 complex subunit beta (Homo sapiens) (UniProt P63010). Nature of the test: inhibitors of arrestin peptide binding to AP2, pilot screen, biochemical, validation set, GST-AP2 beads, flow cytometry (AID 504541;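 active means inhibition above 54%, about 3 SD of non-fluorescent compounds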;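 further: AP2 carries R879A mutation and is captured from E. coli lysate; bead-bound FITC arrestin peptide fluorescence measuring arrestin peptide binding to AP2; 0% = DMSO wells and 100% = excess unlabeled arrestin peptide control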). Particulars: FITC arrestin peptide, at 10 µM, stronger effect = higher value, AP2 beta2 appendage fragment, R879A mutant.
Test [12] in a line: yeast V-ATPase proton transport modulators, S. cerevisiae, pHLuorin, HTS validation (AID 504600; in the data active means response above about 15%;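 further: plate controls were DMSO for no effect and reference compound for full effect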). Particulars: S. cerevisiae pHLuorin cytosolic pH, at 10 µM, stronger effect = higher value.
Test [13] relates to anti-desmoglein-3 scFv antibody binding to human DSG3. Nature of the test: inhibitors of anti-DSG3 scFv binding to DSG3, pilot screen, biochemical, validation compound set, bead-based, flow cytometry (AID 588368;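 active means binding below the plate cutoff, the plate median minus 3 SD, with a reading above zero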;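 further: signal is the median channel fluorescence of bead-bound GFP antibody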). Particulars: Protein G beads, DSG3-Fc, scFv-GFP binding, at 10 µM, stronger effect = lower value.
Test [14] can be described thus: inhibitors of fungal efflux pumps CDR1, CDR2, MDR1, pilot screen, validation compound set, multiplex, phenotypic (AID 588506;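 active means efflux inhibition above 0.42, the validation set average plus 4 SD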;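 further: Nile Red retained in cells so higher fluorescence means more efflux inhibition; 0 = negative control wells and 1 = enniatin B 25 µM full block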). Particulars: S. cerevisiae pump-expressing triplex, Nile Red efflux flow cytometry; at 10 µM; stronger effect = higher value; the pumps come from Candida albicans.
In test [15] the target is ATP-binding cassette sub-family B member 6 (Homo sapiens) (UniProt Q9NP58). Description: ABCB6 transporter inhibitors, pilot screen, K562-ABCB6 cells, flow cytometry, validation set (AID 588550;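 active means inhibition above the screen-wide mean plus 3 SD, about 51%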;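 further: 0% = DMSO wells and 100% = benzethonium chloride 70 µM positive control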). Particulars: K562-ABCB6 porphyrin accumulation, 1 h, at 10 µM, stronger effect = higher value.
Test [16] in a line: promoters of myeloid differentiation in arrested cells, primary screen, cell-based, GFP/MAC1 double positive, flow cytometry, validation set (AID 588685;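 active means differentiation response of at least 50%, scaled between solvent and reference control, from cells with both markers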;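 further: compound exposure lasts four days before antibody staining and flow analysis; 0% = DMSO wells and 100% = 5 µM fulvestrant positive control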). Particulars: ER-HoxA9 marrow cells, stronger effect = higher value, normalized: vehicle 0, fulvestrant 100.

The structures appear in SMILES notation. Results filed as inconclusive are left out. The source made the active and inactive calls.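 How the source made its calls, unless noted: active means percent response above a set limit, the screen-wide mean plus 3 SD (cut at about 130% in these data); inactive means the rest.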

Sequence of Integrin beta-1 (Homo sapiens) + Integrin alpha-4 (Homo sapiens) (P05556 whole entry, looked up): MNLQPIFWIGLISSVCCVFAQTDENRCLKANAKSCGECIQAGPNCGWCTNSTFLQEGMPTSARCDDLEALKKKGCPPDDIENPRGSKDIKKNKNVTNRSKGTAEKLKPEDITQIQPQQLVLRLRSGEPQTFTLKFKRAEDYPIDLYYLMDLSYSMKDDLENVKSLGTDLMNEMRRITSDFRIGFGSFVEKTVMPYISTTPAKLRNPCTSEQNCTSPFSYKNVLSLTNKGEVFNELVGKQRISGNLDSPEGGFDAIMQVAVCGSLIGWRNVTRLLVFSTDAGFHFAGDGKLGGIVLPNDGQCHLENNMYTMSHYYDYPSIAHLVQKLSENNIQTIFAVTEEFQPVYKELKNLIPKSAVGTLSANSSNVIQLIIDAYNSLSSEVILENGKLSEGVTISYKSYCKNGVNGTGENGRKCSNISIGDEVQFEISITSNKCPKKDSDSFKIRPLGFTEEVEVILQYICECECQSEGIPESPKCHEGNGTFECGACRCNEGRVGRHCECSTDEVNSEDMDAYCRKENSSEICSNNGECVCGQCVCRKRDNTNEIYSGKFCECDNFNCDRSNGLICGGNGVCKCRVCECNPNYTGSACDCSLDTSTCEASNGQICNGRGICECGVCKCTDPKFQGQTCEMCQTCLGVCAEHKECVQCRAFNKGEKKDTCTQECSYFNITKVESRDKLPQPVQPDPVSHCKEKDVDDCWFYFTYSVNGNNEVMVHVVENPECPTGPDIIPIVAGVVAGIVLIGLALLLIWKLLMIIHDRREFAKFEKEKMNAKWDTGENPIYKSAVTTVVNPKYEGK
Sequence of Integrin beta-1 (Homo sapiens) + Integrin alpha-4 (Homo sapiens) (P13612 whole entry, looked up): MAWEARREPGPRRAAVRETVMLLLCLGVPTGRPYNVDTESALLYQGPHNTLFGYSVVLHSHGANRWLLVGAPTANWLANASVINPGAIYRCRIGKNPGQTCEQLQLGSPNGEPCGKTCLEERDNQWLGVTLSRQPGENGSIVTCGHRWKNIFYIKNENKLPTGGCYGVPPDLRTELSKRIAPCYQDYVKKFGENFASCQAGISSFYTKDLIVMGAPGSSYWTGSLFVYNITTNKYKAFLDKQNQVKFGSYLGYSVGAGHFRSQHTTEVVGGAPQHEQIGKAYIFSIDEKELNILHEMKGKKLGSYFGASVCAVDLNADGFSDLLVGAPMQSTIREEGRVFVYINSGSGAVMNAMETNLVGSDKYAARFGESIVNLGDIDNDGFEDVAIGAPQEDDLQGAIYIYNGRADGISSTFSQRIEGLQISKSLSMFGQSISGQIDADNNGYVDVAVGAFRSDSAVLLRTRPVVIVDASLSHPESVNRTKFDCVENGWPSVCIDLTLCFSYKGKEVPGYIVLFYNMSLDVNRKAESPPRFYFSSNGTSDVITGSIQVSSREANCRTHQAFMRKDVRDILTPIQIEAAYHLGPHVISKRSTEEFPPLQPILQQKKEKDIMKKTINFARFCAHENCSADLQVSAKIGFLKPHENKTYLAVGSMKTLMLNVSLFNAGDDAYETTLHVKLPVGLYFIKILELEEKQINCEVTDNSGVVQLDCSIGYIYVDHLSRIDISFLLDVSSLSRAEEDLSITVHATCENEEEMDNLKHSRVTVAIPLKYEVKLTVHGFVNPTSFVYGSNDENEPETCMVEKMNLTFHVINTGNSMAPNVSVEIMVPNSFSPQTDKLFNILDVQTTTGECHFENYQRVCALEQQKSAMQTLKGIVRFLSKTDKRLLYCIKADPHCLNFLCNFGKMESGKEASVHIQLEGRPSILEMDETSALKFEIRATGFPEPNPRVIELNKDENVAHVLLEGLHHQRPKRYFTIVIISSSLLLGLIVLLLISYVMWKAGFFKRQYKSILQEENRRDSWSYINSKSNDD
Sequence of ATP-binding cassette sub-family B member 6 (Homo sapiens) (Q9NP58 whole entry, looked up): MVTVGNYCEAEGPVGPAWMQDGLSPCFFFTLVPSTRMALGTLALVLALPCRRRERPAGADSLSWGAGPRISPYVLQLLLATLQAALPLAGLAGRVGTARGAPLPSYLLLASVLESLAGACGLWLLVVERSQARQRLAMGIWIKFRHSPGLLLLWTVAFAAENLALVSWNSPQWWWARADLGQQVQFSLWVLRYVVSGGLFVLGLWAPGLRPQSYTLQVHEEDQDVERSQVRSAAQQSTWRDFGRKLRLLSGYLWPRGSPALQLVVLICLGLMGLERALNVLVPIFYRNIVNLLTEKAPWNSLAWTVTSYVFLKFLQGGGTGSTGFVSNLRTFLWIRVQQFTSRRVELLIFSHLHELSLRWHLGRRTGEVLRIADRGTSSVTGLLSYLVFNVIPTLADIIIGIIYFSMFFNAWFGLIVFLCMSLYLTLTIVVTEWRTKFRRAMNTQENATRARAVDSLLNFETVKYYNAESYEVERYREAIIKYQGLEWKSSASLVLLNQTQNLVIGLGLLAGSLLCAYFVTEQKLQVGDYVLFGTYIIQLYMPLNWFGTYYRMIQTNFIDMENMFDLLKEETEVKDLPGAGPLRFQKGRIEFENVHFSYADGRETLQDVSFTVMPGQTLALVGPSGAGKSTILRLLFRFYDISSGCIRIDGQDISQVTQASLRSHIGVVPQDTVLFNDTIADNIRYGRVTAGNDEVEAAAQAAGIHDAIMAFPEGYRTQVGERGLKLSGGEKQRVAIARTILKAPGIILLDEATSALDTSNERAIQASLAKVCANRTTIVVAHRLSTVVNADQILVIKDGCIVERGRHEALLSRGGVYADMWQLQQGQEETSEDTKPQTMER
Sequence of AP-2 complex subunit beta (Homo sapiens) (P63010 whole entry, looked up, the tested form may be a part, one chain of several): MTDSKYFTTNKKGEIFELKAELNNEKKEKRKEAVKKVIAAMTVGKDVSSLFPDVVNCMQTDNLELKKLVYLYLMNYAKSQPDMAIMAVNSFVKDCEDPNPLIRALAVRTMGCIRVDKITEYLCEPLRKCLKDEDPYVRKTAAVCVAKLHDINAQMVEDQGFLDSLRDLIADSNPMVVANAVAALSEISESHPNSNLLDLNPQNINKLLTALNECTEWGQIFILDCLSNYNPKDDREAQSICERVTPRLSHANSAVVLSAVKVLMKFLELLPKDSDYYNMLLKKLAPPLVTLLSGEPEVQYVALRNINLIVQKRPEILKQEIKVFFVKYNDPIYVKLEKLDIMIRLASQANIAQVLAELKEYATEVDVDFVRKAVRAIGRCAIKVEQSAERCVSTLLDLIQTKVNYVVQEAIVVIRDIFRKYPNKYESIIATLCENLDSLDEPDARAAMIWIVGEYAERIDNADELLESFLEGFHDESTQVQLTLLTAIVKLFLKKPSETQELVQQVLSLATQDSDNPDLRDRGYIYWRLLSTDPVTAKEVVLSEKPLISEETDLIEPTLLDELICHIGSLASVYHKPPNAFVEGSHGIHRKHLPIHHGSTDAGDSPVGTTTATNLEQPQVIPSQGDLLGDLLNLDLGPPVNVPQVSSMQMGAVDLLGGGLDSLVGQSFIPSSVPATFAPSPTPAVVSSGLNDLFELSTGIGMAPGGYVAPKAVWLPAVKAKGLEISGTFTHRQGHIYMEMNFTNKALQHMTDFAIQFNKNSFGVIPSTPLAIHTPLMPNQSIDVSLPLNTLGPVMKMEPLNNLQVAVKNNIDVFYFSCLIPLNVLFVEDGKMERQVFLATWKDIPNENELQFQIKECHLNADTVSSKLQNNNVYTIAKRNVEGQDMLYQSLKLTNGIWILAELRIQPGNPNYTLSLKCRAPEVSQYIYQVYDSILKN
Sequence of Beta-2 adrenergic receptor (Homo sapiens) (P07550 whole entry, looked up): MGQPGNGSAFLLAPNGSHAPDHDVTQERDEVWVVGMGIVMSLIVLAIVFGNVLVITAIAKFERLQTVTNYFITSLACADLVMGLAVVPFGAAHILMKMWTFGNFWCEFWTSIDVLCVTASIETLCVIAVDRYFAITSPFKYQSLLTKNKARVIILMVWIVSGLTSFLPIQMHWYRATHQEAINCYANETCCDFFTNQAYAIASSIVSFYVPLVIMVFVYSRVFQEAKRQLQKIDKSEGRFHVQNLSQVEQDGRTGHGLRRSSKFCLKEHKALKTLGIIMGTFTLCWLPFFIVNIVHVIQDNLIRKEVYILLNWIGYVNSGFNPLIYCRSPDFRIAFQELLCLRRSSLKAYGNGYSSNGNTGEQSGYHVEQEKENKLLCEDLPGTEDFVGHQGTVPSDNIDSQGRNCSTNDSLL
Sequence of Beta-adrenergic receptor kinase 1 (Homo sapiens) (P25098 whole entry, looked up): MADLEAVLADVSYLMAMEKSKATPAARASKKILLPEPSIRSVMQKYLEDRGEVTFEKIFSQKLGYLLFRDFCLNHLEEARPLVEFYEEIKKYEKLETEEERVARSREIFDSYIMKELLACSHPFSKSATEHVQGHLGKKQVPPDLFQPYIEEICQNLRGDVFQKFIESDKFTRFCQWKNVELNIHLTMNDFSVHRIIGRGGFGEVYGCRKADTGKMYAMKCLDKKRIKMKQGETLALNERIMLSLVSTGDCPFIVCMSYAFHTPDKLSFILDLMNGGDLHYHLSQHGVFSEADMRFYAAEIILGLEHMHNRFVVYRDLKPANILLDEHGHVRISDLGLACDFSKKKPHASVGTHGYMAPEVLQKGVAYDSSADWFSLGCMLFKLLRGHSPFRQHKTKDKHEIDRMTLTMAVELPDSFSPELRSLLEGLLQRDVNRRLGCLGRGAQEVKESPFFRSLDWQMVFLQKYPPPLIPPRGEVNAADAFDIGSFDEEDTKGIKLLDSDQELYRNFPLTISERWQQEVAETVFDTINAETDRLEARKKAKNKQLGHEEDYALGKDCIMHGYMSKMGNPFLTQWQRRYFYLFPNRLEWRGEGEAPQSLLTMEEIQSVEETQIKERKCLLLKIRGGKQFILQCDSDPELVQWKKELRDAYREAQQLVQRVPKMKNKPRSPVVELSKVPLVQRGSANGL

The term inhibition denotes the change of the read-out against control, counted positive when it falls. With `O=C1CC(c2ccc(O)cc2)Oc2cc(O)cc(O)c21` (stereo not given), the percent of DMSO control GFP in test [1] is 107% (inactive). Moreover, the GFP response vs DMSO in test [2] was 99.3% (inactive); in [4], 104% (inactive). Further, the percent response of DMSO control in test [3] is 107% (inactive). Moreover, the GFP response, % of DMSO in test [5] was 110% (inactive). Also, in test [6], the double positive events turned out to be 61.7%. In [6], the vesicle binding response is 238% (inactive). In addition, the figures for the inhibition in [7], in test [11] and in test [15] were -31.6% (inactive), -6.71% (inactive) and 9% (inactive), respectively. The superoxide response (% of plate) in test [8] was 91.7% (inactive). In addition, the aptamer binding inhibition in test [9] was 1% (inactive). Also, the response is -11.3% (inactive) in test [10] and 4.67% (inactive) in test [12]. In addition, the binding (% of control) in test [13] was 94.3% (inactive). Further, in test [14], the efflux inhibition (fraction of control) was -0.26 (inactive). For the same compound, the differentiation response in test [16] is 1.22% (inactive).
Turning to `CN(CCO)CC(O)Cn1cnc2c1c(=O)n(C)c(=O)n2C` (stereo not given) (tested in a mixture with another compound), the percent of DMSO control GFP in [1] was 101% (inactive). The figures for the GFP response vs DMSO in test [2] and in test [4] were 109% (inactive) and 106% (inactive), respectively. In addition, in test [3], the percent response of DMSO control was 100% (inactive). The GFP response, % of DMSO in test [5] was 112% (inactive). This compound also returned a double positive events in test [6] of 62.5%. Further, in test [6], the vesicle binding response is 211% (inactive). The inhibition in test [7] was 14.2% (inactive); in [11], -3.41% (inactive); in test [15] it was 7% (inactive). Moreover, the superoxide response (% of plate) in test [8] is 93.2% (inactive). In addition, in [9], the aptamer binding inhibition is -1% (inactive). Also, the results for the response in test [10] and in [12] were -18.1% (inactive) and -1.98% (inactive), respectively. Moreover, the binding (% of control) in test [13] was 103% (inactive). For the same compound, the efflux inhibition (fraction of control) in [14] was -0.09 (inactive). In test [16], the differentiation response is -3.02% (inactive).
With `COc1ccc(C(=O)Nc2cccnc2)cc1C(=O)Nc1cccnc1`, in test [1], the percent of DMSO control GFP is 104% (inactive). Moreover, the GFP response vs DMSO in test [2] and in test [4] was 107% (inactive) throughout. Moreover, the percent response of DMSO control in [3] is 102% (inactive). For the same compound, in test [5], the GFP response, % of DMSO was 106% (inactive). In addition, the double positive events in [6] turned out to be 65%. The vesicle binding response in test [6] was 191% (inactive). The inhibition in test [7] was -3.77% (inactive); in [11], -14.1% (inactive); in [15], 8% (inactive). In addition, the superoxide response (% of plate) in [8] was 104% (inactive). The aptamer binding inhibition in test [9] was 2% (inactive). Moreover, the response in test [10] was 9.93% (inactive); in [12] it was 0.74% (inactive). In addition, the binding (% of control) in [13] was 99% (inactive). Also, the efflux inhibition (fraction of control) in test [14] was -0.11 (inactive). For the same compound, the differentiation response in test [16] was 13% (inactive).
In the case of `OC(CCN1CCCC1)(c1ccccc1)C1CCCCC1` (stereo not given), the percent of DMSO control GFP in [1] was 87.3% (inactive). The results for the GFP response vs DMSO in test [2] and in test [4] were 134% (inactive) and 80.9% (inactive), respectively. Besides, in [3], the percent response of DMSO control is 102% (inactive). The GFP response, % of DMSO in [5] is 89.4% (inactive). For the same compound, in test [6], the double positive events is 63.6%. Also, in [6], the vesicle binding response was 284% (inactive). Also, the results for the inhibition in test [7], in [11] and in [15] were 0.64% (inactive), 34.9% (inactive) and 109% (active), respectively. For the same compound, the superoxide response (% of plate) in test [8] was 93.8% (inactive). In test [9], the aptamer binding inhibition was -1% (inactive). Further, the response in test [10] was 6.72% (inactive); in test [12] it was -6.1% (inactive). In addition, the binding (% of control) in [13] was 97.4% (inactive). The efflux inhibition (fraction of control) in [14] was 0.12 (inactive). For the same compound, the differentiation response in [16] is -4.91% (inactive).
For `O=C1c2ccccc2C(=O)N1/N=C/c1ccc(Oc2ccc([N+](=O)[O-])cn2)cc1`, in [1], the percent of DMSO control GFP was 103% (inactive). Besides, the values for the GFP response vs DMSO in test [2] and in test [4] were 107% (inactive) and 92% (inactive), respectively. In addition, the percent response of DMSO control in test [3] was 115% (inactive). The GFP response, % of DMSO in [5] is 107% (inactive). The double positive events in test [6] was 56.2%. The vesicle binding response in [6] is 38.7% (inactive). The inhibition is 12% (inactive) in [7], 2.91% (inactive) in test [11] and -7% (inactive) in test [15]. The superoxide response (% of plate) in [8] is 106% (inactive). The aptamer binding inhibition in test [9] is 0% (inactive). The values for the response in [10] and in test [12] were -4.65% (inactive) and -3.15% (inactive), respectively. Moreover, the binding (% of control) in [13] is 92.5% (inactive). For the same compound, in [14], the efflux inhibition (fraction of control) was -0.01 (inactive). Also, the differentiation response in test [16] is -7.57% (inactive).
